Bioassay records (PubChem BioAssay)
HT1080 IDH1KD tx: toxicity to HT-1080 IDH1 knockdown cells (counter line); HT-1080 IDH1 knockdown viability, ATP luminescence, 48 h; Potency, µM (top dose mostly 46.1 µM), most hits filed as cytotoxic; actives 2% (n = 360,000)
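IDH1KD HT-1080 cells, 750/well, RPMI + 5% FBS; compound pinned after 2 h settling; 48 h, 37 °C; CellTiter-Glo luminescence; % activity normalised to DMSO and no-cell wells; curves fitted, classed by r2 and efficacy.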
DT40 TDP1 CPT: DT40-hTDP1 cell growth loss with CPT | Potency, µM (series often up to 46.2 µM), most hits filed as inhibitors | actives 12% (n = 420,000) | AID 686979 | chicken DT40 Tdp1-/-;hTDP1 cells + 20 nM CPT, ATP luminescence, 48 h; also: nearly all actives have a fitted effect of over 55% in size
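Chicken DT40 Tdp1-/- cells stably complemented with human TDP1 were seeded at 400 cells/well in medium containing 20 nM camptothecin, exposed to pin-transferred compounds, and grown at 37 °C for at least 48 hr. Viability was read as ATP luminescence.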
HT1080NT lethal: kills 2HG-producing HT-1080-NT fibrosarcoma cells. HT-1080-NT fibrosarcoma viability, CellTiter-Glo ATP luminescence, 48 h. Potency, µM (highest dose often 46.1 µM), most hits filed as cytotoxic. actives 1.6% (n = 360,000). AID 686970;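 also: NT is the 2HG producing partner of a matched IDH1 knockdown line; nearly all actives have a fitted effect of over 55% in size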
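HT-1080-NT fibrosarcoma cells (2HG-overproducing), 750 cells/well in RPMI with 5% FBS, dosed after 2 h and incubated 48 h at 37C. CellTiter-Glo luminescence normalized to DMSO and no-cell wells; concentration-response curves fitted and classed.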
TDP1 cell noCPT: qHTS for Inhibitors of human tyrosyl-DNA phosphodiesterase 1 (TDP1): qHTS in cells in absence of CPT | DT40 Tdp1-/- hTDP1 cells, no CPT, ATP luminescence, 48 h | Potency, µM (highest dose often 46.2 µM), hits mostly inhibitors | actives 15% (n = 420,000) | AID 686978, 2013; also: nearly all actives have a fitted effect of over 55% in size
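Chicken DT40 Tdp1-/- cells stably complemented with human TDP1 were seeded at 400 cells/well with DMSO in place of 20 nM camptothecin. After compound pinning, cells grew at least 48 hr at 37 °C; viability read by CellTiter-Glo luminescence.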
IL1B secr inh: inhibitors of inflammasome signaling (IL-1 beta secretion); actives 4.7% (n = 360,000); activity change, % at 57.5 µM; THP-1 LPS/ATP IL-1B secretion, AlphaLISA, 16 h; hits give low values; AID 743279; in the data active = activity change below about -50%; inconclusive = mostly about -30% to -49%
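THP-1 cells pretreated 1 hr with compounds (up to 57.5 uM final), then stimulated with LPS (250 ng/mL final) plus ATP (1.25 mM final); secreted IL-1B measured by AlphaLISA after 16 hr, decreased signal indicating inhibition.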
Each line names hits and unclear results; the compound was inactive in the other large screens. Most compounds without a hit are left out; they make up all but 19% or so of the library. Unless noted, calls follow the shape of the dose curve; as a rule, active = well fitted curve in the direction sought with a large enough effect; inconclusive = small, poorly fitted or top-dose-only effect, or another doubt; inactive = no such curve, though single readings can be large; an effect the other way counts as inactive or inconclusive.

O=c1[nH]cc(S(=O)(=O)Nc2ccc3c(c2)OCO3)c(=O)[nH]1	none
Fc1cccc(CCN2C(=S)NC[C@@H]2Cc2ccccc2)c1	DT40 TDP1 CPT 21µM, TDP1 cell noCPT inconclusive
CN1C2CCC1/C(=C/c1cccn1C)C(=O)/C2=C\c1cccn1C	DT40 TDP1 CPT 23µM, TDP1 cell noCPT 16µM
Nc1ccc2c(c1)C(=O)C(=O)c1ccccc1-2	HT1080 IDH1KD tx inconclusive, DT40 TDP1 CPT 0.65µM, HT1080NT lethal 4.6µM, TDP1 cell noCPT 0.92µM, IL1B secr inh -122
COc1ccccc1C(=O)NC1(C(F)(F)F)C(=O)Nc2c1c(=O)[nH]c(=O)n2CCc1ccccc1 (stereo not drawn)	none (no result: HT1080 IDH1KD tx, HT1080NT lethal, IL1B secr inh)
O[C@@H]1C[C@H](c2ccc(Cl)cc2)N(CC2CCCCC2)C[C@H]1n1cc(C2CC2)nn1	DT40 TDP1 CPT inconclusive, TDP1 cell noCPT inconclusive
COC(=O)c1c(NC(=O)c2cc(OC)c(OC)c(OC)c2Br)sc2c1CCC(C)C2 (stereo not drawn)	DT40 TDP1 CPT inconclusive, TDP1 cell noCPT 21µM (no result: HT1080 IDH1KD tx, HT1080NT lethal, IL1B secr inh)
COc1cc(OC)cc(C(=O)NCCN2C(=O)S/C(=C\c3cccs3)C2=O)c1	DT40 TDP1 CPT 16µM, TDP1 cell noCPT 16µM
O=C(Cn1cc(SCc2c(F)cccc2Cl)c2ccccc21)N1CCCC1	DT40 TDP1 CPT inconclusive, TDP1 cell noCPT 7.3µM (no result: HT1080 IDH1KD tx, HT1080NT lethal, IL1B secr inh)
CN(C)c1ccc(/C=C/c2c(Cl)cnc3ccccc23)cc1	DT40 TDP1 CPT 11µM, TDP1 cell noCPT 11µM (no result: HT1080 IDH1KD tx, HT1080NT lethal, IL1B secr inh)
C=CC(=O)Oc1ccc(N2Cc3ccccc3C2=O)cc1	DT40 TDP1 CPT 3.7µM, TDP1 cell noCPT 4.6µM
N#Cc1ccc(Oc2ccc(-c3cnc4ccccc4n3)cc2)cc1C#N	DT40 TDP1 CPT inconclusive, TDP1 cell noCPT inconclusive
CCCCNC(=O)C(CC)n1c(SCc2cccc(F)c2)nc2ccncc21 (stereo not drawn)	DT40 TDP1 CPT 10µM, TDP1 cell noCPT inconclusive (no result: HT1080 IDH1KD tx, HT1080NT lethal, IL1B secr inh)
COCCn1cc(C(=O)c2cc(Br)ccc2O)cc(C#N)c1=O	DT40 TDP1 CPT inconclusive, TDP1 cell noCPT inconclusive
Cn1c(SCc2ccccc2Cl)nc(C(F)(F)F)cc1=O	none
O=C(Nc1cccc(S(=O)(=O)N2CCCCC2)c1)c1ccc2ncsc2c1	DT40 TDP1 CPT inconclusive, TDP1 cell noCPT inconclusive
COc1cc(/C=C2\SC(=Nc3ccc(O)cc3)NC2=O)cc(OC)c1O	HT1080 IDH1KD tx inconclusive, DT40 TDP1 CPT 21µM, HT1080NT lethal inconclusive, TDP1 cell noCPT 5.2µM
CN1CCc2c(sc(/N=C/c3cc(C(C)(C)C)ccc3O)c2C#N)C1	none
COc1cc(/C=C(/C#N)C(=O)Nc2cc(C(F)(F)F)ccc2Cl)ccc1OCC(=O)Nc1cccc(C(F)(F)F)c1	DT40 TDP1 CPT 18µM, TDP1 cell noCPT 23µM
Nc1cc(Cl)ccc1Nc1ccncc1	none
CC(C)C[C@H]1CN(CCCC[C@@H]2CNC(=O)C(=O)N2CCc2ccccc2)C(=O)C(=O)N1CCc1ccc(O)cc1	HT1080 IDH1KD tx inconclusive
CC(=O)N/C(=C\c1ccc(C)o1)C(=O)NCc1ccccc1	none
C[C@H](NC(=O)[C@H]1N2C(=O)c3ccccc3C2SC1(C)C)C(=O)N1CCC[C@H]1CO (stereo partly drawn)	none
COc1cccc(NC(=S)N(CCc2nc3cc(C)c(C)cc3[nH]2)Cc2cccnc2)c1	DT40 TDP1 CPT 23µM
Cc1nc(SCCOc2ccccc2F)[nH]c(=O)c1Cc1ccccc1	TDP1 cell noCPT inconclusive
C=CCn1c(SCC(=O)Nc2sccc2C(N)=O)nc2ccc(Cl)cc2c1=O	HT1080 IDH1KD tx inconclusive, DT40 TDP1 CPT 15µM, HT1080NT lethal inconclusive, TDP1 cell noCPT 16µM
O=C(Nc1ccccn1)c1ccc(Br)s1	IL1B secr inh -64
CC(C)c1ccc(CNc2nc(-c3ccco3)nn2S(=O)(=O)c2ccc(F)cc2)cc1	DT40 TDP1 CPT 21µM, TDP1 cell noCPT inconclusive (no result: HT1080 IDH1KD tx, HT1080NT lethal, IL1B secr inh)
COc1ccc(NC(=S)N2CCN(c3ccc4c(c3)C3CCN(C(=O)OCc5ccccc5)C4C3)CC2)c(OC)c1 (stereo not drawn)	DT40 TDP1 CPT 7.31µM, TDP1 cell noCPT 5.17µM
CC1CN(CCS(=O)(=O)c2cc(Cl)ccc2Cl)CC(C)O1 (stereo not drawn)	HT1080 IDH1KD tx inconclusive, DT40 TDP1 CPT inconclusive, HT1080NT lethal inconclusive, TDP1 cell noCPT inconclusive, IL1B secr inh -103
Cc1cc(OC(C)C(=O)Nc2ccncc2)ccc1Cl (stereo not drawn)	DT40 TDP1 CPT 13µM, TDP1 cell noCPT 23.1µM
